# Screens as filed in PubChem BioAssay.
# Only some compounds are listed: those with a hit (about 3.3% of all), similar ones and a draw of the others.
# AmpC inh no detg = AmpC beta-lactamase inhibition without detergent. P00811. AmpC nitrocefin hydrolysis, absorbance 480 nm, 0.0001% Triton. Potency, µM (series often up to 57.1 µM), for inactives: at the highest dose activity change, negative = inhibition, actives largely listed as inhibitors. 330,000 tested, 0.52% active. AID 485341;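 note: plate controls were no compound for no effect and no enzyme for full effect; nearly all actives have a fitted effect of over 20% in size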
# Target sequence (P00811 whole entry, looked up): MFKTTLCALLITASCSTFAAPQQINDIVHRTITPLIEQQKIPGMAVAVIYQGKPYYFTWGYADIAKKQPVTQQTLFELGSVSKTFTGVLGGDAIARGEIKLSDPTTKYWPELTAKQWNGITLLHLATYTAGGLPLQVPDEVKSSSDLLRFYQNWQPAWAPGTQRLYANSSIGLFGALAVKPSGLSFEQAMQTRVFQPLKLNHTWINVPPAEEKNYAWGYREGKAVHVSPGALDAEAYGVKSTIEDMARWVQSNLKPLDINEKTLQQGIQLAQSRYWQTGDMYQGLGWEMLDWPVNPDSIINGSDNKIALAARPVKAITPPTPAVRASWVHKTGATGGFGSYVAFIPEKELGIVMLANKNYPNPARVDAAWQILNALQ
#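 AmpC (5.3 nM in the dispensed reagent) in 20 mM phosphate pH 7.0 with 0.01% (detergent screen) or 0.0001% Triton X-100 was preincubated with compounds for 15 min at room temperature. Nitrocefin was then added from an 800 uM solution, and hydrolysis was followed at 480 nm.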
# Sm TGR block = inhibitors of Schistosoma mansoni thioredoxin glutathione reductase; purified TGR, DTNB reduction, TNB absorbance 405 nm; 360,000 tested, 3% active; Q962Y6; Potency, µM (highest dose often 114 µM), inactives show top-dose activity change, negative = inhibition, hits mostly inhibitors; note: nearly all actives have a fitted effect of over 60% in size
#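 First, TGR (20 nM dispensed) and NADPH were mixed with compound. Second, a 15 min room-temperature incubation followed. Third, further NADPH and then DTNB were added to start the reaction. Finally, TNB absorbance was monitored kinetically.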
# AmpC detergent = inhibitors of E. coli AmpC beta-lactamase with detergent; AID 485294; P00811; 370,000 tested, 0.041% active; AmpC hydrolysis of nitrocefin, absorbance 480 nm, 0.01% Triton; Potency, µM (series often up to 114 µM), for inactives: at the highest dose activity change, negative = inhibition, usual class: inhibitors;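 note: 0% = no-compound wells and -100% = no-enzyme wells; nearly all actives have a fitted effect of over 25% in size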
#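 AmpC (5.3 nM in the dispensed reagent) in 20 mM phosphate pH 7.0 with 0.01% (detergent screen) or 0.0001% Triton X-100 was preincubated with compounds for 15 min at room temperature. Nitrocefin was then added from an 800 uM solution, and hydrolysis was followed at 480 nm.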
# * marks the source's active call; other numbers are inactive results; ? = inconclusive; nt = no result shown. Calls come from the whole dose curve; as a rule, active = well fitted curve in the direction sought with a large enough effect; inconclusive = small, poorly fitted or top-dose-only effect, or another doubt; inactive = no such curve, though single readings can be large; an effect the other way counts as inactive or inconclusive. Unless noted, % is set by controls: 0 for no effect and ±100 for the full control effect; potency is the fitted concentration of half-maximal effect.
SMILES,AmpC inh no detg,Sm TGR block,AmpC detergent
CCC(=O)c1ccc(OCC(=O)N2CCCC2)c(OC)c1,-15%,-11%,0%
CN(C1=C(N2CCCCC2)C(=O)c2ccccc2C1=O)c1ccccc1,-28%,?,3%
Cc1cc(=O)[nH]c2nnc(SCc3c(F)cccc3Cl)n12,nt,0%,-2%
CSc1nc(N)nc2c1ncn2CC(=O)NCCCc1ccccc1,-3%,nt,nt
N#Cc1nc(-c2ccco2)oc1N1CCCC1,-21%,5%,?
CCOC(=O)/C(C(C)=O)=C1\OC(=O)c2ccccc21,-9%,20µM*,-16%
CCOC(=O)NC1c2ccccc2Oc2ccccc21,-9%,16%,-5%
O=C1NCCN1c1ncc([N+](=O)[O-])s1,-22%,2%,-12%
CC1=C(C(=O)OCc2ccccc2)C(c2ccccc2[N+](=O)[O-])NC(=O)N1C (configuration not stated),-2%,-29%,0%
Cc1c(Cl)cccc1N=Cc1ccc([N+](=O)[O-])s1,-24%,40µM*,-2%
COC(C(=O)NC(C(C)C)C(C)C)c1ccccc1 (configuration not stated),-11%,1%,-15%
COc1ccc(-c2nn(C)c(=O)[nH]2)cc1,-18%,7%,0%
Cc1ccccc1OCCC(=O)OCC(=O)Nc1c(F)cccc1F,3%,-1%,-19%
CO[C@@]1(NC(=O)Cc2cccs2)C(=O)N2C(C(=O)O)=C(COC(N)=O)CS[C@@H]21,-41%,35µM*,40µM*
Fc1cccc(C[n+]2csc3ccccc32)c1,1%,-32%,-15%
O=C(NCCC1CCCCN1S(=O)(=O)c1ccc(F)cc1)C(=O)Nc1ccccc1 (configuration not stated),-16%,-1%,-3%
CCOC(=O)C1=C(c2ccccc2)N=c2s/c(=C\c3ccco3)c(=O)n2C1c1cccs1 (configuration not stated),13µM*,?,0%
Cc1ccc(Cl)cc1N(C)C(=O)c1sc2nc3n(c(=O)c2c1C)CCCC3,nt,-25%,-1%
COc1ccc(C(=O)NC(=S)Nc2ccc(CN3CCOCC3)cc2)cc1Cl,131%,14µM*,-7%
CCC(C)NC(=O)Nc1ccc(Br)cc1 (configuration not stated),-15%,13%,-11%
COc1ccc(NC(=O)CSC2CC(=O)N(c3ccc4c(c3)OCCO4)C2=O)cc1 (configuration not stated),-22%,45µM*,-10%
CCN(CC)CCCNC(=O)C(C)n1nc(C)n2c(cc3occc32)c1=O (configuration not stated),nt,11%,14%
O=c1c2cc(N3CCOCC3)ccc2[nH]c(=S)n1Cc1ccco1,-29%,8.9µM*,?
Cc1ccc(-c2nc3ccccc3n2C)o1,-16%,16µM*,?
Cc1ccccc1OCc1occc1C(=O)Nc1cccc(-n2cnnn2)c1,-44%,-7%,2%
SMILES,AmpC inh no detg,Sm TGR block,AmpC detergent
CCCN1Cc2cccc(C(=O)Nc3ccccc3C(=O)OC)c2C1=O,nt,18%,0%
CC(C)Cc1nnc(NC(=O)CCC(=O)NC2CCCCCC2)s1,-14%,1%,-1%
CCc1nc(SCC(=O)c2ccccc2)c2ccccc2n1,233%,45µM*,1%
CCCCNC(=O)CS(=O)Cc1nc(-c2cccc(C)c2)oc1C (configuration not stated),47%,?,?
Cc1ccc(S(=O)(=O)Nc2cc(Cl)c(O)c3ncccc23)cc1,-49%,16µM*,-2%
COc1ccc(NC(=O)Oc2cc(C)ccc2C(C)C)cc1,-38%,4%,-6%
CC(=O)c1cccc(-n2c(CCC(=O)O)ccc2-c2cccs2)c1,-32%,5.6µM*,-14%
CN(CCOc1ccccc1)CC(=O)Nc1ccc(Br)cc1F,43%,-1%,-2%
Cc1ccc(-n2nc(C)c3c2OC(N)=C(C#N)C3c2ccoc2)cc1 (configuration not stated),-33%,?,-15%
